We go through 24 compounds from PubChem BioAssay (Tox21).

Each structure is given as a SMILES string. Values joined by “and” are separate entries in the source; they are usually repeats but may differ in a detail not shown here. Equal entries are not always repeated. Records with an inconclusive call do not appear. Some structures have more than one record in an assay (separate samples or runs), and their calls can disagree. Active and inactive are the calls of the source. Calls follow the shape of the dose curve; as a rule, active = well fitted curve in the direction sought with a large enough effect in the repeat runs; inconclusive = weak or mixed curves; inactive = no such curve, though single readings can be large; an effect the other way counts as inactive or inconclusive.

A short description of experiment [1]: A CellTox Green Cytotoxicity Assay to monitor cytotoxicity in HepG2 cells - 0 hour (AID 1224882). Also: nearly all actives have a fitted effect of over 35% in size. The essentials: (§1)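 Real-time cytotoxicity: fluorescence of a cell-impermeant cyanine dye binding DNA of dead HepG2 cells, measured repeatedly (0–40 h) during compound exposure at 37 C. Cells seeded 600/well with reagent, dosed after 5 h.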
Experiment [2] is described as follows: A CellTox Green Cytotoxicity Assay to monitor cytotoxicity in HepG2 cells - 32 hour (AID 1224883). Also: nearly all actives have a fitted effect of over 50% in size. Also: potency is read from the fitted curve at half-maximal effect. The essentials: as §1
Experiment [3] is described as follows: A CellTox Green Cytotoxicity Assay to monitor cytotoxicity in HEK293 cells - 8 hour (AID 1224884). Also: nearly all actives have a fitted effect of over 35% in size. The essentials: (§2)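 Fluorescence from a DNA-binding dye excluded by viable cells was measured repeatedly in the same HEK293 wells (600 cells/well) during continuous compound exposure at 37 C. Each assay gives one read point: 0, 8, 16, 24, 32 or 40 h.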
A short description of experiment [4]: qHTS RealTime-Glo MT Cell Viability Assay in HepG2 cells - 16 hour (AID 1224885). Also: nearly all actives have a fitted effect of over 50% in size. The essentials: (§3)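 Viability was tracked continuously by NanoLuc luminescence from prosubstrate reduced by living HepG2 cells, at successive time points over 40 h of compound exposure. Cells with reagent were preincubated 5 h at 37 °C before compound addition.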
The nature of experiment [5]: qHTS RealTime-Glo MT Cell Viability Assay in HEK293 cells - 8 hour (AID 1224887). Also: nearly all actives have a fitted effect of over 50% in size. Also: potency is read from the fitted curve at half-maximal effect. As to activity change, negative = cytotoxicity: top concentration of the series differs between compounds. Put shortly:
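Luminescence, which tracks viable cell number through reduction of the prosubstrate to a NanoLuc substrate, was read over continuous 37 C culture. Cells (600/well) were premixed with reagent and rested 5 h before 23 nL of compound in DMSO was pinned.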
A general note: In qHTS, concentration-response curves come from the screen itself.

A short description of experiment [6]: A CellTox Green Cytotoxicity Assay to monitor cytotoxicity in HEK293 cells - 16 hour (AID 1224888). Also: nearly all actives have a fitted effect of over 35% in size. The essentials:
as §2

Experiment [7] is described as follows: qHTS RealTime-Glo MT Cell Viability Assay in HepG2 cells - 0 hour (AID 1224889). Also: nearly all actives have a fitted effect of over 50% in size. The essentials:
as §3

The nature of experiment [8]: A CellTox Green Cytotoxicity Assay to monitor cytotoxicity in HepG2 cells - 8 hour (AID 1224890). Also: nearly all actives have a fitted effect of over 45% in size. Also: potency is read from the fitted curve at half-maximal effect. Put shortly: as §1
Experiment [9] in a line: qHTS RealTime-Glo MT Cell Viability Assay in HEK293 cells - 24 hour (AID 1224886). Also: nearly all actives have a fitted effect of over 50% in size. Also: potency is read from the fitted curve at half-maximal effect. As to activity change, negative = cytotoxicity: top concentration of the series differs between compounds. Put shortly: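 Viability tracked continuously by luminescence as live cells reduce a prosubstrate for NanoLuc; HEK293 cells preincubated 5 h, compound-treated at 37 C, and read at 0, 8, 16, 24, 32 and 40 h.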
% is scaled to controls: 0 for no effect and ±100 for the full control effect.

For the compound `CC(=O)CC(C)(C)C1CCCCC1`, the Potency result in experiment [1], in experiment [2], in experiment [3], in [4], in [5] and in experiment [6] was “inactive” each time. Moreover, the Potency entry in experiment [7] and in [8] was “inactive” each time.
Take `CO[C@]12C[C@@H](COC(=O)c3cncc(Br)c3)CN(C)[C@@H]1Cc1cn(C)c3cccc2c13`: the Potency in experiment [2] is 23.9 µM (active); in experiment [5] it was 21.3 µM (active); in experiment [8], 26.8 µM (active). Further, the Potency result in experiment [3], in experiment [4] and in experiment [9] was “inactive” each time.
For the compound `CN(C(=O)c1c(O)c2ccccc2n(C)c1=O)c1ccccc1`, the Potency entry in [1], in [2], in [3], in experiment [4], in experiment [9] and in [6] was “inactive” in each case. Besides, the Potency entry in [7] and in [8] was “inactive” in each case.
For `O=c1cc(-c2ccccc2)oc2ccccc12`, the Potency entry in experiment [1], in experiment [3], in experiment [4], in experiment [6], in experiment [7] and in [8] was “inactive” throughout. Also, the Potency entry is “inactive and 48.7 µM (active)” in experiment [2]; 17.4 µM (active) and 7.71 µM (active) in experiment [9]; 17.4 µM (active) and 17.3 µM (active) in experiment [5].
For `COC(=O)C1=C(C)NC(C)=C(C(=O)OC)C1c1ccccc1[N+](=O)[O-]`, the Potency entry in experiment [1], in experiment [2], in experiment [3], in experiment [9], in experiment [5] and in [6] was “inactive” each time. In addition, in [8], the Potency result was “inactive”.
For `CCc1nccnc1CC`, the cytotoxicity in experiment [1] is -0.271% [at 15.8 µM] (inactive). Moreover, the values for the cytotoxicity increase in experiment [2], in experiment [3] and in experiment [8] were 4.25% [at 15.8 µM] (inactive), -4.27% [at 15.8 µM] (inactive) and 4% [at 15.8 µM] (inactive), respectively. The activity change, negative = cytotoxic in [4] is -1.18% [at 15.8 µM] (inactive). Further, the activity change, negative = cytotoxicity in [5] is -0.69% [at 15.8 µM] (inactive); in [7] it was -0.513% [at 15.8 µM] (inactive). The activity change in experiment [6] is -4.2% [at 15.8 µM, stronger effect = higher value] (inactive).
In the case of `C[C@H]1C[C@@H](O)CC(C)(C)C1`, the Potency entry in experiment [1], in experiment [2], in experiment [4], in experiment [9] and in [7] was “inactive” in each case.
`O=[N+]([O-])c1ccc(F)cc1F`: the Potency result in [1], in experiment [2], in experiment [3], in experiment [9], in [5] and in experiment [6] was “inactive” in each case. In addition, the Potency entry in [7] and in experiment [8] was “inactive” throughout.
Turning to `CCCCOCCOCCOCCCC`, the Potency result in experiment [1], in [2], in experiment [3], in [4], in experiment [9] and in [6] was “inactive” throughout. Besides, the Potency entry in experiment [7] and in experiment [8] was “inactive” each time.
On to `OC1CCCCC1c1ccccc1` (configuration not stated), for which the Potency result in [2], in [3], in [4], in [9], in experiment [5] and in experiment [6] was “inactive” each time. Moreover, the Potency result in experiment [7] and in experiment [8] was “inactive” throughout.
With `CCCCCCCCCCCCCC=O`, the cytotoxicity in [1] is 11.5% [at 6.97 µM] (inactive). Also, the cytotoxicity increase in experiment [2] is 1.86% [at 6.97 µM] (inactive); in experiment [3] it was -1.61% [at 6.97 µM] (inactive). In addition, the figures for the activity change, negative = cytotoxicity in [9] and in [7] were 6.14% [at 6.97 µM] (inactive) and 15.5% [at 6.97 µM] (inactive), respectively. Further, the activity change in [6] was -6.87% [at 6.97 µM, stronger effect = higher value] (inactive).
Regarding `Cn1c(N)c(N=O)c(=O)n(C)c1=O`, the Potency entry in experiment [1], in experiment [2], in experiment [3], in experiment [4], in experiment [5] and in [6] was “inactive” in each case. Moreover, the Potency result in experiment [7] and in experiment [8] was “inactive” in each case.
With `COC(=O)CCSCCC(=O)OC`, the Potency result in experiment [1], in experiment [2], in experiment [3], in [9], in experiment [5] and in [6] was “inactive” each time. The Potency result in experiment [7] and in experiment [8] was “inactive” in each case.
With `O=C1CCCN1C1CCCCC1`, the Potency result in experiment [2], in experiment [3], in experiment [4], in experiment [9], in experiment [5] and in [6] was “inactive” in each case. In addition, the Potency result in experiment [7] and in experiment [8] was “inactive” in each case.
As for `Cc1ccc(C#N)cc1`, the Potency result in experiment [2], in [3], in [4], in experiment [5], in experiment [6] and in experiment [7] was “inactive” throughout. The Potency entry in experiment [8] is “inactive”.
For the compound `CCN(CC)CCNC(=O)c1cc(S(C)(=O)=O)ccc1OC`, the Potency result in experiment [1], in [2], in experiment [9], in [5] and in experiment [7] was “inactive” throughout.
`CCO[Si](CCC1CCC2OC2C1)(OCC)OCC` (configuration not stated): the Potency entry in experiment [1], in [2], in experiment [3], in [9], in experiment [5] and in [6] was “inactive” each time. Besides, the Potency result in [7] was “inactive”.
With `CC(C)(CC(=O)O)C(=O)O`, the Potency result in experiment [3], in [9], in experiment [5], in experiment [6], in experiment [7] and in [8] was “inactive” each time.
For `CCOC(=O)c1cccc(N)c1`, the Potency entry in experiment [1], in [2], in [3], in experiment [9], in experiment [6] and in experiment [7] was “inactive” throughout. For the same compound, the Potency result in [8] is “inactive”.
Take `NC(=O)c1cn(Cc2c(F)cccc2F)nn1`: the Potency result in [1], in experiment [2], in experiment [3], in [9], in experiment [6] and in [7] was “inactive” in each case. In experiment [8], the Potency entry is “inactive”.
Regarding `O=C1CC2CC1C1CCCC21` (configuration not stated), the Potency result in experiment [2], in experiment [4], in [9], in [5], in [7] and in experiment [8] was “inactive” throughout.
In the case of `C=C1CC[C@H]2C[C@@H]1C2(C)C`, the Potency result in [1], in experiment [2], in [3], in [4], in experiment [9] and in [6] was “inactive” in each case. Also, the Potency result in [7] and in experiment [8] was “inactive” each time.
On to `OCCOc1ccc(OCCO)cc1`, for which the Potency result in experiment [1], in [2], in experiment [3], in experiment [4], in [9] and in experiment [6] was “inactive” in each case. Besides, the Potency entry in experiment [7] was “inactive”.
On to `CCn1ccnc1CC1COc2ccccc2O1` (configuration not stated), for which the Potency result in experiment [1], in experiment [2], in [3], in experiment [4], in experiment [6] and in [7] was “inactive” throughout. The Potency entry in [8] was “inactive”.
